# Measured values as given in PubChem BioAssay AID1159577 (Broad Institute, 2015).
# Among all 1,300 compounds or so, about 240 (18%) were called active. Inconclusive results (about 8%) are left out. How the calls were made is not given here. A selection follows. Results with a measured potency or affinity are listed apart.
# Experiment: HepG2 cell cytotoxicity, dose response, cytotoxicity control, cherry-picked samples (AID 1159577)
# Conditions: HepG2 cytotoxicity counterscreen, plate reader; series mostly up to 19.5 µM
row,Structure (SMILES),outcome
1,COc1ccc2c3c([nH]c2c1)[C@H](CO)N(Cc1ccccc1Cl)CC31CN(C(=O)C2CC2)C1,inactive
2,C[C@@H]1CN([C@@H](C)CO)C(=O)c2cccc(NC(=O)c3ccc(-c4nccs4)cc3)c2O[C@H]1CN(C)Cc1ccc(Cl)c(Cl)c1,inactive
3,C[C@H](O)C#Cc1cnc2c(c1)C(=O)N([C@@H](C)CO)C[C@@H](C)[C@@H](CN(C)C(=O)Cc1ccncc1)O2,inactive
4,CO[C@H]1CN(C)C(=O)c2ccc(NC(=O)c3nc4ccccc4s3)cc2OC[C@H](C)N(Cc2ccncc2)C[C@@H]1C,inactive
5,C[C@@H]1CN([C@@H](C)CO)S(=O)(=O)c2ccc(C#CC3CCCC3)cc2O[C@H]1CN(C)C(=O)Cc1ccncc1,inactive
6,C[C@@H](O)C#Cc1ccc([C@H]2[C@H]3CN(S(=O)(=O)c4ccccc4)CCCCN3[C@H]2CO)cc1,inactive
7,CC(C)C#Cc1ccc([C@@H]2[C@H](CO)N3CCCCN(C(=O)c4ccc5c(c4)OCO5)C[C@@H]23)cc1,inactive
8,COc1ccc2c3c(n(C)c2c1)[C@H](CO)N(C(=O)Nc1ccc(F)cc1)CC31CCN(C(=O)c2ccc3c(c2)OCO3)CC1,inactive
9,CC(C)(C)S(=O)N1Cc2cc(C(=O)NCc3ccc4c(c3)OCO4)nc(-c3cccc(-c4cc5ccccc5o4)c3)c2[C@H]1CCO (stereo not given in full),inactive
10,COc1ccc2c3c(n(C)c2c1)[C@@H](CO)N(C(=O)C1CCCC1)CC31CCN(C(=O)Nc2cccc(F)c2)CC1,inactive
11,O=C(Nc1ccccc1F)N1CCCCN2[C@@H](CO)[C@@H](c3ccc(C#Cc4cccnc4)cc3)[C@@H]2C1,inactive
12,C[C@H]1CN([C@@H](C)CO)S(=O)(=O)c2ccc(-c3ccc(C#N)cc3)cc2O[C@H]1CN(C)CC1CC1,inactive
13,CCS(=O)(=O)N1CCC2(CC1)CN(S(=O)(=O)c1ccc(C)cc1)[C@@H](CO)c1[nH]c3cc(OC)ccc3c12,inactive
14,Cc1cccc(S(=O)(=O)N2C[C@@H]3N[C@H](C2)C3c2ccc(-c3cccnc3)cc2)c1 (stereo not given in full),inactive
15,Fc1cccc(-c2ccc(C3[C@@H]4CN(Cc5cncnc5)C[C@H]3N4)cc2)c1 (stereo not given in full),inactive
16,FC(F)(F)c1cccc(CN2[C@@H]3CNC[C@H]2[C@@H]3c2ccc(-c3cccnc3)cc2)c1,inactive
17,c1cncc(-c2ccc(C3[C@@H]4CN(Cc5nccs5)C[C@H]3N4)cc2)c1 (stereo not given in full),inactive
18,O=C(C1CCCC1)N1CC(=O)N2[C@H](CO)[C@H](c3ccc(-c4cccnc4)cc3)[C@H]2C1,inactive
19,C[C@@H]1CN([C@H](C)CO)S(=O)(=O)c2ccc(C#Cc3ccccc3)cc2O[C@H]1CN(C)S(=O)(=O)c1cn(C)cn1,inactive
20,CC(C)C#Cc1ccc([C@@H]2[C@@H](CO)N3C(=O)CN(C(=O)C4CCCCC4)C[C@@H]23)cc1,inactive
21,CO[C@@H]1CN(C)C(=O)c2ccc(NC(=O)C3CC3)cc2OC[C@@H](C)N(Cc2ccccc2)C[C@H]1C,inactive
22,CC(=O)N1CC2(C1)[C@@H](c1ccc(-c3cccc(F)c3)cc1)[C@@H](CO)N2CC1CCCC1,inactive
23,O=C(c1ccccc1F)N1C[C@H]2[C@@H](c3ccccc31)[C@@H](CO)N2C(=O)c1ccc(F)cc1,inactive
24,CCS(=O)(=O)N1CC2(CN(Cc3ccccc3F)[C@@H](CO)c3[nH]c4cc(OC)ccc4c32)C1,inactive

row,Structure (SMILES),outcome
1,CCCC(=O)Nc1ccc2c(c1)OC[C@@H](C)N(Cc1ccccc1F)C[C@@H](C)[C@H](OC)CN(C)C2=O,inactive
2,O=C(c1ccncc1)N1CC(=O)N2[C@H](C1)[C@@H](c1ccc(-c3cccnc3)cc1)[C@@H]2CO,inactive
3,O=C(C1CCCC1)N1CC(=O)N2[C@H](CO)[C@@H](c3ccc(C#CCc4ccccc4)cc3)[C@@H]2C1,inactive
4,O=C(Cc1ccccc1)N1CC(=O)N2[C@H](CO)[C@H](c3ccc(C#CCc4ccccc4)cc3)[C@H]2C1,inactive
5,O=C(C1CCC1)N1CC(=O)N2[C@H](CO)[C@@H](c3ccc(C#CCc4ccccc4)cc3)[C@@H]2C1,inactive
6,O=C(C1CCC1)N1CC(=O)N2[C@H](CO)[C@@H](c3ccc(C#CCc4ccccc4)cc3)[C@H]2C1,inactive
7,O=C(C1CC1)N1CC(=O)N2[C@H](CO)[C@@H](c3ccc(C#CCc4ccccc4)cc3)[C@@H]2C1,inactive
8,COc1cccc(C#Cc2ccc([C@H]3[C@@H](CO)N4C(=O)CN(C(=O)c5ccccc5)C[C@H]34)cc2)c1,inactive
9,COc1ccc(C#Cc2ccc([C@H]3[C@H]4CN(C(=O)c5ccccc5)CC(=O)N4[C@H]3CO)cc2)cc1,inactive
10,O=C(C1CCCCC1)N1CC(=O)N2[C@H](CO)[C@@H](c3ccc(C#CCc4ccccc4)cc3)[C@@H]2C1,inactive
11,C[C@H]1CN([C@@H](C)CO)C(=O)c2c(c3ccccc3n2C)-c2ccccc2CO[C@@H]1CN(C)S(=O)(=O)c1ccc(F)cc1,inactive
12,N#C[C@H]1[C@@H](c2ccc(C#Cc3ccccc3F)cc2)[C@@H](CO)N1C(=O)C1CCC1,inactive
13,C[C@H]1CN([C@@H](C)CO)S(=O)(=O)c2ccc(C#Cc3ccccc3)cc2O[C@H]1CN(C)C(=O)C1CC1,inactive
14,CCCC(=O)Nc1ccc2c(c1)OC[C@@H](C)N(Cc1cc(F)ccc1F)C[C@@H](C)[C@H](OC)CN(C)C2=O,inactive
15,COc1ccccc1-c1ccccc1[C@H]1[C@H](C#N)N(C(=O)C2CCC2)[C@H]1CO,inactive
16,COc1ccccc1S(=O)(=O)N(C)C[C@H]1Oc2cc(/C=C/c3ccccc3)ccc2S(=O)(=O)N([C@H](C)CO)C[C@@H]1C,inactive
17,COc1ccc(NC(=O)Nc2ccc3c(c2)[C@@H]2C[C@H](CC(=O)N[C@@H](C)c4ccccc4)O[C@H](CO)[C@@H]2O3)cc1,inactive
18,O=C(C1CC1)N1C[C@@H]2N[C@H](C1)C2c1ccc(-c2ccccc2F)cc1 (stereo not given in full),inactive
19,CN(C)C(=O)c1ccc(-c2ccc([C@H]3[C@H](CO)N4CCCCN(C(=O)C5CC5)C[C@@H]34)cc2)cc1,inactive
20,CN(C)CC#Cc1ccc([C@H]2[C@H](CO)N3CCCCN(C(=O)CN(C)C)C[C@@H]23)cc1,inactive
21,N#Cc1ccc(-c2ccc(C3[C@@H]4CN(C(=O)C5CCCCC5)C[C@H]3N4)cc2)cc1 (stereo not given in full),inactive
22,N#Cc1ccc(-c2ccc(C3[C@@H]4CN(C(=O)C5CCCC5)C[C@H]3N4)cc2)cc1 (stereo not given in full),inactive
23,CN(C)CC(=O)N1C[C@@H]2N[C@H](C1)C2c1ccc(/C=C/c2ccccc2)cc1 (stereo not given in full),inactive
24,COc1ccc(CNC(=O)C[C@H]2C=C[C@@H](NS(=O)(=O)c3cccc(OC)c3)[C@@H](CO)O2)cc1,inactive

row,Structure (SMILES),outcome
1,Cc1noc(C)c1NC(=O)Nc1ccc2c(c1)C(=O)N([C@H](C)CO)C[C@@H](C)[C@@H](CN(C)S(C)(=O)=O)O2,inactive
2,O=C(C1CC1)N1C[C@@H]2N[C@H](C1)C2c1ccc(-c2cccc(F)c2)cc1 (stereo not given in full),inactive
3,N#Cc1cccc(-c2ccc(C3[C@@H]4CN(C(=O)C5CCC5)C[C@H]3N4)cc2)c1 (stereo not given in full),inactive
4,C[C@@H]1CN([C@@H](C)CO)C(=O)c2c(c3ccccc3n2C)-c2ccccc2CO[C@@H]1CN(C)C(=O)Nc1cccc(Cl)c1Cl,inactive
5,C[C@H]1CN([C@@H](C)CO)C(=O)CCCn2nncc2CO[C@@H]1CN(C)C(=O)Nc1ccc(N2CCCCC2)cc1,inactive
6,OC[C@H]1CC[C@@H]2O[C@H](CCc3ccc(-c4ccc(F)cc4)cc3)[C@H](n3cc(C4CC4)nn3)C[C@@H]2O1,inactive
7,OC[C@@H]1CC[C@@H]2O[C@H](CCc3ccc(-c4ccccc4)cc3)[C@H](n3cc(-c4ccccc4)nn3)C[C@@H]2O1,inactive
8,O=C(C[C@@H]1CC[C@@H]2[C@H](COC[C@@H](O)CN2S(=O)(=O)c2ccccc2)O1)NCc1ccc(-c2ccccc2)cc1,inactive
9,N#Cc1cccc(-c2ccc(C3[C@@H]4CN(C(=O)C5CC5)C[C@H]3N4)cc2)c1 (stereo not given in full),inactive
10,COc1cccc(CN2C[C@@H]3N[C@H](C2)C3c2ccc(-c3ccncc3)cc2)c1 (stereo not given in full),inactive
11,COc1ccc(NC(=O)Nc2cccc3c2O[C@H](CN(C)C(=O)Nc2cccc4ccccc24)[C@H](C)CN([C@@H](C)CO)C3=O)cc1,inactive
12,CC(C)NC(=O)N1[C@@H](CO)[C@@H](c2ccccc2)C12CN(Cc1ccc(F)cc1)C2,inactive
13,CO[C@@H]1CN(C)C(=O)c2cc(NC(=O)Cc3ccccc3)ccc2OC[C@H](C)N(C(=O)c2ccccc2F)C[C@@H]1C,inactive
14,CCCC(=O)N1CC2(C1)CN(Cc1ccc(Cl)cc1)[C@H](CO)c1[nH]c3cc(OC)ccc3c12,inactive
15,COc1ccc(C#Cc2cccc(-c3nc(C(=O)N[C@@H]4CCN(Cc5ccccc5)C4)cc4c3[C@@H](CCO)N(S(=O)C(C)(C)C)C4)c2)cc1OC (stereo not given in full),inactive
16,C[C@H](CO)N1C[C@H](C)[C@H](CN(C)S(=O)(=O)c2ccccc2F)OCc2ccccc2-c2c(n(C)c3ccccc23)C1=O,inactive
17,COc1cccc(-c2ccc([C@@H]3[C@H](CO)N4CCCCN(C(=O)c5ccc(F)cc5)C[C@@H]34)cc2)c1,inactive
18,COc1ccc2c3c([nH]c2c1)[C@@H](CO)N(Cc1ccccc1F)CC31CN(C(=O)C2CCCC2)C1,inactive
19,COc1ccc(NC(=O)N(C)C[C@H]2OCc3ccccc3-c3c(n(C)c4ccccc34)C(=O)N([C@H](C)CO)C[C@@H]2C)c(OC)c1,inactive
20,CC(C)c1cn([C@H]2C[C@@H]3O[C@H](CO)CC[C@@H]3O[C@@H]2CCc2ccc(C#CC3(O)CCCC3)cc2)nn1,inactive
21,COCC(=O)Nc1ccc2c(c1)OC[C@@H](C)N(C(=O)NC(C)C)C[C@@H](C)[C@@H](OC)CN(C)C2=O,inactive
22,N#C[C@@H]1[C@@H](c2ccccc2-c2ccccc2F)[C@@H](CO)N1C(=O)C1CCOCC1,inactive
